Pf growth 96h = P. falciparum growth inhibition at 96 hours | P. falciparum luciferase reporter growth, 96 h | actives 6.9% (n = 320,000) | Potency, µM (titrated, usually from 28.7 µM), without a hit: at the top dose activity change, negative = inhibition, most hits filed as inhibitors | AID 504834; also: potency is read from the fitted curve at half-maximal effect; % is scaled to controls: 0 for no effect and ±100 for the full control effect
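Compounds incubated with erythrocytes infected by luciferase-expressing P. falciparum (2% hematocrit, 0.05% parasitemia final) for 96 hours, 37 C in 5% CO2. Growth inhibition scored as decreased luciferase luminescence.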
HCMV inh = human cytomegalovirus inhibition; HFF cells, HCMV-luciferase reporter, 72 h; stronger effect = lower value; actives 4.5% (n = 410,000); AID 1259415; activity change, negative = inhibition, % at 57.5 µM; in the data active = activity change below about -60%; inconclusive = no clear call, values can overlap the other calls; inactive = above about -39%; also: % is scaled to controls: 0 for no effect and ±100 for the full control effect
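Screen run at 2 compound doses on HFFs infected with reporter HCMV, MOI 1 PFU/cell. Luciferase activity from cell lysates at 72 h post infection gave inhibition relative to buffer-only and Salinomycin wells.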
Sm TGR block = inhibitors of Schistosoma mansoni thioredoxin glutathione reductase. Q962Y6. purified TGR, DTNB reduction, TNB absorbance 405 nm. Potency, µM (top dose mostly 114 µM), for the others: top-dose activity change, negative = inhibition, most hits filed as inhibitors. actives 3% (n = 360,000). AID 485364; also: potency is read from the fitted curve at half-maximal effect; % is scaled to controls: 0 for no effect and ±100 for the full control effect; nearly all actives have a fitted effect of over 60% in size
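Kinetic colorimetric format: TGR-catalysed, NADPH-driven DTNB reduction monitored via TNB absorbance. Enzyme dispensed at 20 nM; compound exposure 15 min at room temperature before reaction start.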
Pf growth 48h = inhibits P. falciparum growth in the first generation, 48 h; P. falciparum luciferase growth in erythrocytes, 48 h; Potency, µM (highest dose often 28.7 µM), without a hit: at the highest dose activity change, negative = inhibition, actives largely listed as inhibitors; actives 5.9% (n = 310,000); also: potency is read from the fitted curve at half-maximal effect; % is scaled to controls: 0 for no effect and ±100 for the full control effect
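Parasite viability was followed by luminescence of a genomically integrated firefly luciferase. Cultures held 0.1% parasitemia at 2% hematocrit (final), incubated under 5% CO2 at 37 C.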
HCV inhibitor = HCV inhibition; Huh7.5.1 HCVcc-Cre infection, luciferase reporter, 44 h; Potency, µM (doses to about 41.8 µM), for the others: at the top dose activity change, negative = inhibition, hits mostly inhibitors; actives 3.4% (n = 340,000); AID 651820; also: potency is read from the fitted curve at half-maximal effect; % is scaled to controls: 0 for no effect and ±100 for the full control effect
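HCVcc-Cre virus at an moi near 0.5 was added right after compound to cells cultured 4 h from seeding (1,000 cells/well). Luciferase activity was determined 44 h later, 15 min after substrate addition at RT.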
SARS PLpro yeast = inhibitors of SARS-CoV papain-like protease in yeast; S. cerevisiae expressing SARS-CoV PLpro, growth rescue; Potency, µM (highest dose often 32.9 µM), for inactives: top-dose activity, positive = growth rescue, most hits filed as activators; actives 0.19% (n = 330,000); AID 485353; calls by dose curve; also: potency is read from the fitted curve at half-maximal effect; 0% is about no effect; nearly all actives have a fitted effect of over 55% in size
Starred values were filed as active, the others as inactive; i = inactive; u = inconclusive; x = no result given. Hits are enriched below; roughly 15% of the tested compounds scored in any of these assays. Unless noted, calls follow the shape of the dose curve; as a rule, active = well fitted curve in the direction sought with a large enough effect; inconclusive = small, poorly fitted or top-dose-only effect, or another doubt; inactive = no such curve, though single readings can be large; an effect the other way counts as inactive or inconclusive.

SMILES	Pf growth 96h	HCMV inh	Sm TGR block	Pf growth 48h	HCV inhibitor	SARS PLpro yeast
Cc1cccc(C(=O)N[C@H](C(=O)Nc2ncc(C)s2)C(C)C)c1	u	-107*	1%	u	u	-4%
CCSc1nc2c(c(-c3ccc(C)o3)c1C#N)CCCC2	-19%	-32	-23%	-24%	u	-13%
CCCCN(CC)CCCNC(=S)Nc1ccc2nc(N3CCN(CC)CC3)cc(C)c2c1	43%	-29	-28%	2.9µM*	u	3%
NC(=O)c1ccc(NC(=O)COC(=O)c2c[nH]c3ccccc23)cc1	37%	21	0%	41%	1%	0%
CCOC(=O)c1c(NC(=O)CNCC(O)CO)sc(C)c1C (configuration not stated)	u	11	12%	3%	u	-9%
C#CCNC(=O)C1=C[C@@H](c2ccc(C(F)(F)F)cc2)[C@H](CCCO)[C@@H](OCC)O1	12µM*	-21	2%	u	7%	0%
CC(C)c1ccc(O)c(N)c1	2.9µM*	-17	-20%	u	-9%	-4%
Cc1oc(-c2cc3c(cc2Cl)OCO3)nc1CN1CCCC(C(=O)N2CCOCC2)C1 (configuration not stated)	u	-34	5%	5%	21%	3%
CCOc1ccc(CN2CCN(CC(O)Cn3c4ccccc4c4ccccc43)CC2)cc1 (configuration not stated)	u	-1	0%	2.1µM*	18%	-11%
O=C(COC(=O)/C=C/c1cccs1)Nc1ccccc1Cl	31%	-27	1%	25%	0%	-2%
COc1ccc(C2CC(=O)c3c([nH]c(C(=O)OC4CCCCCC4)c3C)C2)cc1OC (configuration not stated)	x	-15	3%	x	x	x
O=C1CN(C(=O)COC(=O)c2ccccc2NC(=O)c2ccco2)c2ccccc2N1	13µM*	11	-28%	-10%	4%	u
COc1ccccc1NS(=O)(=O)c1cc(NC(=O)c2ccccc2C)ccc1N1CCOCC1	x	-14	x	x	-8%	x
O=C(NCc1ccccc1CN1CCCC1)c1cccc(S(=O)(=O)N2CCCC2)c1	u	-12	-5%	u	u	7%
Cc1ccc(C)n1C1C(=O)N(Cc2ccc(C(F)(F)F)cc2)c2c(F)cccc21 (configuration not stated)	x	-35	x	x	x	x
COc1ccc(OC)c(N(CC(=O)NCCSCc2ccc(C)cc2)S(C)(=O)=O)c1	-22%	-35	-15%	-9%	-19%	1%
CC(C)n1c(=O)c2ccccc2n1Cc1cn(-c2ccccc2)nn1	x	8	x	x	x	x
Cc1ccc(N2CC(C(=O)N3CCC(c4nc5ccccc5[nH]4)CC3)CC2=O)cc1C (configuration not stated)	10µM*	-19	-2%	u	-5%	-4%
CC(=O)Nc1ccc(NC(=O)C(NC(=O)C2CCC(C)CC2)C(C)C)cc1 (configuration not stated)	x	14	-1%	x	x	x
Cc1cccc(NC(=O)c2nc[nH]c2C(=O)Nc2cc(Br)ccc2F)c1	x	-88*	x	x	x	x
COc1ccc(CCNC(=O)[C@H](C)N2C(=O)N3CCc4c([nH]c5ccccc45)[C@@]3(C)C2=O)cc1OC	-5%	-29	13%	u	1µM*	u
CC(C)Sc1nc2c(c(=O)n(C)c(=O)n2C)n1C	0%	112	5%	13%	19%	17%
O=C(/C=C/c1ccc(Cl)cc1)NC1CCS(=O)(=O)C1 (configuration not stated)	u	u	7%	u	4%	1%
O=C(Nc1ccc2nc(-c3ccco3)[nH]c2c1)c1cccs1	u	-9	25µM*	227%	u	-47%
Cc1ccc(S(=O)(=O)c2nc(-c3ccco3)oc2N2CCC(C)CC2)cc1	u	11	40µM*	u	u	-11%
SMILES	Pf growth 96h	HCMV inh	Sm TGR block	Pf growth 48h	HCV inhibitor	SARS PLpro yeast
O=C(CCC1CCCN(C(=O)c2ccc3[nH]ccc3c2)C1)N1CCN(c2ccccn2)CC1 (configuration not stated)	400%	-83*	0%	u	u	1%
COc1ccc(-c2nc(CS(=O)(=O)CC(=O)NCCc3cc(OC)ccc3OC)c(C)o2)cc1	u	-71*	-9%	u	u	3%
CCc1c(C(=O)Nc2ccc(OC)c(Cl)c2)[nH]c(C)c1C(C)=O	-6%	58	0%	12µM*	u	1%
CCOC(=O)c1c(/N=C/c2c(O)n(-c3ccc(F)cc3)c(=S)[nH]c2=O)sc2c1CCCC2	x	56	u	15%	7%	-4%
Cc1ccc(N2C(=O)c3ccc(C(=O)O)cc3C2=O)cc1C	u	13	-16%	x	6%	-5%
C[C@H]1C(=O)N(C)CCN1Cc1cn(C)nc1-c1ccc(Oc2ccccc2)cc1	-12%	32	-18%	u	u	0%
Cc1ccc(N2C(=O)C3C4C=CC(CNC(=S)N5CCN(c6ccccc6)CC5)(O4)C3C2=O)cc1 (configuration not stated)	u	-32	2.5µM*	1%	-21%	-13%
CCOCCc1nn2c(=O)cc(COC(=O)c3ccccc3NC(=O)CC(C)C)nc2s1	x	15	3%	x	x	x
CCOC(=O)N1CCN(CC(O)COc2ccc3c(c2)CCC3)CC1 (configuration not stated)	-14%	2	-8%	15%	14%	1%
O=C(COc1cccc2cccnc12)NNC(=S)Nc1ccccc1	0.66µM*	x	3%	-22%	x	0%
CCOc1ccc(NS(=O)(=O)c2ccc(C(=O)N3CCCC(C)C3)cc2)cc1 (configuration not stated)	u	-63*	2%	u	u	0%
C/C(=N\NC(=S)Nc1cccc(C)c1)c1cccc(N)c1	24%	46	-7%	u	u	9%
COc1ccc(/C=N/NC(=O)CC(=O)NCCc2ccccc2)cc1OC	34%	23	-22%	21%	8%	-3%
Cc1ccc(S(=O)(=O)c2nc(-c3cccc(C)c3)oc2N2CCCCC2)cc1	x	28	20µM*	x	x	x
Cc1ccc(Nc2nc(Nc3ccc(C)cc3)nc(SC3=NCCS3)n2)cc1	13µM*	-5	7%	x	u	28%
COc1cc2c(cc1NC(=S)NC(=O)/C=C/c1ccco1)oc1ccccc12	45%	41	-11%	5%	u	6%
OCCNCc1cc(Br)ccc1OCc1ccccc1Cl	u	-61*	-25%	u	u	-5%
O=C(NCc1ccco1)C(c1ccco1)N(Cc1cccs1)C(=O)Cn1nnc2ccccc21 (configuration not stated)	-11%	10	u	u	18%	u
